Counter-ions that a name gives are not always drawn.
What follows are compounds tested on Saccharomyces cerevisiae BY4741 SeMeCo community (assay: z-score of subpopulation abundance vs DMSO median, subpopulation auxotrophic for HUM; higher = larger share of this subpopulation than in DMSO controls). Details: 10 µM; 24 h; SM minimal medium; subpopulation (auxotrophy): HUM.
Experimental: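 Fluorescent four-plasmid SeMeCo (self-establishing metabolically cooperating S. cerevisiae BY4741 community; plasmids pH-mRuby2, pL-mWasabi, pU-eCFP, pM-TagRFP657) was grown 24 h in minimal SM medium with each Selleck FDA-approved drug at 10 µM in 384-well plates. Cells were fixed and imaged by high-content confocal microscopy. For each auxotrophic subpopulation (and the prototroph), a z-score gives the deviation from the DMSO vehicle-control population median.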

Going from `Nc1ccc(S(=O)(=O)NC(=O)c2ccccc2)cc1` [Sulfabenzamide] to `CCCCNC(=O)NS(=O)(=O)c1ccc(C)cc1` [Tolbutamide], the “z-score of subpopulation abundance” value rises from -1.03 to -0.36.

Going from `CN1CCN(c2cc3c(cc2F)c(=O)c(C(=O)O)cn3-c2ccc(F)cc2)CC1` [Difloxacin hydrochloride] to `CN1CCN(CC(=O)N2c3ccccc3C(=O)Nc3cccnc32)CC1` [Pirenzepine dihydrochloride], the “z-score of subpopulation abundance” value falls from -0.72 to -0.75.

First: CC(=O)O[C@]1(C(C)=O)CC[C@H]2[C@@H]3C[C@H](C)C4=CC(=O)CC[C@]4(C)[C@H]3CC[C@@]21C [Medroxyprogesterone acetate]
Second: C[C@]12CCC(=O)C=C1[C@@H]1C[C@@H]1[C@H]1[C@@H]3[C@@H]4C[C@@H]4[C@@]4(CCC(=O)O4)[C@@]3(C)CC[C@@H]12 [Drospirenone]
The “z-score of subpopulation abundance” value of the first is higher: -0.19 for the first, -0.41 for the second.

Going from `OC[C@H]1O[C@H](OCC2O[C@@H](O)[C@H](O)[C@@H](O)[C@@H]2O)[C@H](O)[C@@H](O)[C@H]1O` (stereo not given in full) [Melibiose] to `CC[C@H]1OC(=O)[C@H](C)[C@@H](O[C@H]2C[C@@](C)(OC)[C@@H](O)[C@H](C)O2)[C@H](C)[C@@H](O[C@@H]2O[C@H](C)C[C@H](N(C)C)[C@H]2O)[C@](C)(O)C[C@@H](C)/C(=N\OCOCCOC)[C@H](C)[C@@H](O)[C@]1(C)O` [Roxithromycin], the “z-score of subpopulation abundance” value rises from 0.46 to 1.28.

Going from `COC(=O)C1=C(C)NC(C)=C(C(=O)OC(C)(C)CN(C)CCC(c2ccccc2)c2ccccc2)C1c1cccc([N+](=O)[O-])c1` (stereo not given) [Lercanidipine hydrochloride] to `CCOC(=O)C1=C(C)NC(C)=C(C(=O)OCC)C1c1ccccc1/C=C/C(=O)OC(C)(C)C` [Lacidipine], the “z-score of subpopulation abundance” value falls from 0.37 to -0.96.

First: O=C(NCCN1CCOCC1)c1ccc(Cl)cc1
Second: CCCN1CCCC[C@H]1C(=O)Nc1c(C)cccc1C [Ropivacaine]
The “z-score of subpopulation abundance” value of the first is lower: -1.26 for the first, -0.48 for the second.

Compared with `COC(=O)Nc1nc2cc(Sc3ccccc3)ccc2[nH]1` [Fenbendazole], `COc1ccc2cc(CCC(C)=O)ccc2c1` [Nabumetone] is lower in “z-score of subpopulation abundance” value: 0.36 for the first, -0.22 for the second.

Compared with `Clc1ccc(CSC(Cn2ccnc2)c2ccc(Cl)cc2Cl)cc1` (stereo not given) [Sulconazole Nitrate], `Cc1ccc(-c2cc(C(F)(F)F)nn2-c2ccc(S(N)(=O)=O)cc2)cc1` [Celecoxib] is lower in “z-score of subpopulation abundance” value: 6.12 for the first, -0.8 for the second.

Going from `C[C@]12CC[C@@H]3c4ccc(O)cc4CC[C@H]3[C@@H]1CCC2=O` [Estrone] to `C#C[C@]1(O)CC[C@H]2[C@@H]3CCc4cc(OC)ccc4[C@H]3CC[C@@]21C` [Mestranol], the “z-score of subpopulation abundance” value falls from -0.46 to -0.58.

Going from `C/C=C\c1ccc(O)c(OC)c1` [Isoeugenol] to `COc1ccc2[nH]c([S+]([O-])Cc3ncc(C)c(OC)c3C)nc2c1` (stereo not given) [Omeprazole Sodium], the “z-score of subpopulation abundance” value falls from 0.5 to -0.81.

First: CO/N=C(\C(=O)N[C@@H]1C(=O)N2C(C(=O)O)=C(CSc3nc(=O)c(O)nn3C)CS[C@H]12)c1csc(N)n1 [Ceftriaxone Sodium Trihydrate]
Second: CO/N=C(\C(=O)N[C@@H]1C(=O)N2C(C(=O)O)=C(CSC(=O)c3ccco3)CS[C@H]12)c1csc(N)n1 [Ceftiofur]
The “z-score of subpopulation abundance” value of the first is lower: -2.14 for the first, 0.28 for the second.

Compared with `Cc1c[nH]c(=O)[nH]c1=O` [Thymine], `Nc1nc(=O)[nH]cc1F` [Flucytosine] is higher in “z-score of subpopulation abundance” value: 0.09 for the first, 10.3 for the second.

Compared with `CC1(C)S[C@@H]2[C@H](NC(=O)Cc3ccccc3)C(=O)N2[C@H]1C(=O)O` [Penicillin G Sodium], `CC(C)(C)C(=O)OCOC(=O)[C@@H]1N2C(=O)[C@@H](/N=C/N3CCCCCC3)[C@H]2SC1(C)C` [Pivmecillinam hydrochloride] is higher in “z-score of subpopulation abundance” value: -0.66 for the first, -0.16 for the second.

Going from `C[C@@H]1O[C@@H]1P(=O)(O)O` [Fosfomycin Disodium] to `CC1(C)S[C@@H]2[C@H](NC(=O)Cc3ccccc3)C(=O)N2[C@H]1C(=O)O` [Benzathine penicilline], the “z-score of subpopulation abundance” value falls from -0.19 to -0.33.

Going from `Cc1[nH]c(=O)c(C#N)cc1-c1ccncc1` [Milrinone] to `O=C(O)c1cccnc1Nc1cccc(C(F)(F)F)c1` [Niflumic acid], the “z-score of subpopulation abundance” value rises from -1.04 to -0.49.

Going from `CO[C@H]1C[C@@H]2CC[C@@H](C)[C@@](O)(O2)C(=O)C(=O)N2CCCC[C@H]2C(=O)O[C@H]([C@H](C)C[C@@H]2CC[C@H](n3cnnn3)[C@H](OC)C2)CC(=O)[C@H](C)/C=C(\C)[C@@H](O)[C@@H](OC)C(=O)[C@H](C)C[C@H](C)/C=C/C=C/C=C/1C` [Zotarolimus(ABT-578)] to `C=CC[C@@H]1/C=C(\C)C[C@H](C)C[C@H](OC)[C@H]2O[C@@](O)(C(=O)C(=O)N3CCCC[C@H]3C(=O)O[C@H](/C(C)=C/[C@@H]3CC[C@@H](O)[C@H](OC)C3)[C@H](C)[C@@H](O)CC1=O)[C@H](C)C[C@@H]2OC` [Tacrolimus (FK506)], the “z-score of subpopulation abundance” value falls from 22.3 to 1.84.

Compared with `CCOC(=O)CCC(=O)O[C@H]1[C@H](O[C@@H]2[C@@H](C)[C@H](O[C@H]3C[C@@](C)(OC)[C@@H](O)[C@H](C)O3)[C@@H](C)C(=O)O[C@H](CC)[C@@](C)(O)[C@H](O)[C@@H](C)C(=O)[C@H](C)C[C@@]2(C)O)O[C@H](C)C[C@@H]1N(C)C` [Erythromycin Ethylsuccinate], `COC(=O)C1=C(C)NC(C)=C(C(=O)OC(C)C)C1c1cccc2nonc12` (stereo not given) [Isradipine] is lower in “z-score of subpopulation abundance” value: 1.68 for the first, 0.44 for the second.

Compared with `Cc1ncc([N+](=O)[O-])n1CC(O)CCl` (stereo not given) [Ornidazole], `Cc1ncc([N+](=O)[O-])n1CCO` [Metronidazole] is lower in “z-score of subpopulation abundance” value: 0.44 for the first, 0.09 for the second.

Going from `N#Cc1ccc2[nH]cc(CCCCN3CCN(c4ccc5oc(C(N)=O)cc5c4)CC3)c2c1` [Vilazodone] to `Oc1ccc(C2CNCCc3c2cc(O)c(O)c3Cl)cc1` (stereo not given) [Fenoldopam mesylate], the “z-score of subpopulation abundance” value falls from -0.53 to -0.92.

Compared with `CCN1CCCC1CNC(=O)c1cc(S(=O)(=O)CC)c(N)cc1OC` (stereo not given) [Amisulpride], `CC[N+](CC)(CC)CC` [Tetraethylammonium bromide] is lower in “z-score of subpopulation abundance” value: -0.03 for the first, -0.37 for the second.

— the supplement of paper PMC8975748
